Compound activity (PubChem)
ELG1 repair inh = qHTS screen for small molecules that inhibit ELG1-dependent DNA repair in human embryonic kidney (HEK293T) cells expressing luciferase-tagged ELG1; 330,000 tested, 2.3% active; HEK293T ELG1-luciferase reporter, luminescence, 16 h; DNA damage induced by 5-fluorouridine; Potency, µM (doses to about 46.1 µM), most hits filed as inhibitors; AID 504467, 2011; also: nearly all actives have a fitted effect of over 55% in size
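DMSO vehicle served as the neutral condition. Each well held 2,000 cells given 5-fluorouridine plus compound; after 16 hr at 37 °C/5% CO2, ONE-Glo was added and luciferase measured 30 min later.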
SW480 rerep = A quantitative high throughput screen for small molecules that induce DNA re-replication in SW480 colon adenocarcinoma cells; Potency, µM (top dose mostly 46.1 µM), usual class: activators; 340,000 tested, 1.8% active; AID 624297, 2012; SW480 DNA re-replication, Hoechst DNA content imaging, 48 h; also: nearly all actives have a fitted effect of over 55% in size
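Per well, 250 cells were exposed to pinned compound for 48 hr. Nuclear DNA was visualised with Hoechst (40 min, 37 C) and total object intensity recorded by fluorescence scanning.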
MCF10A rereplic = A quantitative high throughput screen for small molecules that induce DNA re-replication in MCF 10a normal breast cells | MCF 10A DNA re-replication, Hoechst nuclear intensity, 48 h | Potency, µM (titrated, usually from 46.1 µM), actives largely listed as activators | 350,000 tested, 2.9% active | AID 624296, 2012; also: nearly all actives have a fitted effect of over 50% in size
KB-3-1 cytotox = qHTS assay for MDR1-selective chemotherapeutics: Primary screen using the parental adenocarcinoma cell KB-3-1 | KB-3-1 viability, CellTiter-Glo ATP luminescence, 72 h | Potency, µM (series often up to 46.1 µM), hits mostly cytotoxic | 400,000 tested, 1.4% active; also: nearly all actives have a fitted effect of over 60% in size
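KB-3-1 parental drug-naive adenocarcinoma cells in DMEM/10% FBS, incubated 72 h at 37 C with pin-transferred compounds across a concentration series. Viability by CellTiter-Glo luminescence; concentration-response curves fitted after normalization.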
KB-V1 cytotox = qHTS assay for MDR1-selective chemotherapeutics: Primary screen using the drug-selected MDR subline cells KB-V1; KB-V1 MDR cells viability, CellTiter-Glo, 72 h; 400,000 tested, 3.4% active; Potency, µM (top dose mostly 46.1 µM), hits mostly cytotoxic; AID 1347076, 2019; also: nearly all actives have a fitted effect of over 60% in size
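Drug-selected KB-V1 cells, grown in DMEM lacking phenol red with 10% FBS, receive compound titrations; after three days at 37 degrees C, surviving cell ATP is quantified by CellTiter-Glo luminescence and responses normalized and curve-fitted.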
Of the large screens only hits and unclear results are named; the others gave an inactive call. In the library only some 8.1% were active in any assay of this set; here they are far more common. Calls follow the shape of the dose curve; as a rule, active = well fitted curve in the direction sought with a large enough effect; inconclusive = small, poorly fitted or top-dose-only effect, or another doubt; inactive = no such curve, though single readings can be large; an effect the other way counts as inactive or inconclusive.

CC(=O)Nc1ccc(C2=NN(c3ccccc3)C(c3cccs3)C2)cc1 (stereo not drawn)	SW480 rerep 12µM, MCF10A rereplic inconclusive
COc1ccc([N+](=O)[O-])c(OC)c1C(=O)NC(=O)Nc1c(F)cc(F)cc1F	none
COc1ccc(-n2c(=O)c(CCC(=O)N(C)Cc3ccccc3C)nc3ccccc32)cc1	ELG1 repair inh inconclusive
COc1ccccc1C#Cc1ccc2c(=O)c3ccccc3n(C)c2c1	ELG1 repair inh inconclusive, MCF10A rereplic 21µM
COc1ccc(NC(=S)NCCc2ccccc2OC)c(OC)c1	KB-3-1 cytotox inconclusive, KB-V1 cytotox 21µM
CC(C)Nc1nc(NC(C)C)nc(Oc2ccc(=O)n(C)n2)n1	ELG1 repair inh inconclusive
Cc1[nH]nc(C(F)(F)F)c1N=NN1CCOCC1	SW480 rerep inconclusive, MCF10A rereplic 3.7µM, KB-3-1 cytotox inconclusive, KB-V1 cytotox inconclusive (no result: ELG1 repair inh)
O=C(Nc1cccc([N+](=O)[O-])c1)c1cc2ccccc2cc1O	ELG1 repair inh inconclusive, SW480 rerep inconclusive, MCF10A rereplic inconclusive, KB-3-1 cytotox 13µM, KB-V1 cytotox inconclusive
O=C(CCNS(=O)(=O)c1cccc2nonc12)Nc1ccc(F)cc1	none (no result: ELG1 repair inh, SW480 rerep, MCF10A rereplic)
COC(CN(C(=O)CCl)C(C(=O)NC1CCCCC1)c1ccccc1C)OC (stereo not drawn)	ELG1 repair inh 23µM, SW480 rerep inconclusive, MCF10A rereplic inconclusive, KB-3-1 cytotox inconclusive, KB-V1 cytotox inconclusive
c1ccc2c(c1)nc(NCCN1CCOCC1)c1nncn12	ELG1 repair inh inconclusive
Cc1ccc(C)c(CSc2nnc(-c3cccnc3)o2)c1	KB-V1 cytotox 18µM
CCc1nc2ccc(C(=O)NC(C)(C)C)cn2c1N(CC)Cc1cccc(Br)c1	KB-3-1 cytotox inconclusive, KB-V1 cytotox 20.6µM (no result: ELG1 repair inh, SW480 rerep, MCF10A rereplic)
Cc1ccc(-n2cc(C(=O)c3cc(Cl)ccc3O)cc(C#N)c2=O)cc1	MCF10A rereplic inconclusive, KB-V1 cytotox 16µM
O=C(CCn1cnc(-c2ccccc2)c1-c1ccccc1)N/N=C/c1ccccc1O	SW480 rerep 9.2µM, MCF10A rereplic 4.6µM, KB-3-1 cytotox inconclusive
CN1C=CC(=C[N+](=O)[O-])N(C)C1=O	none (no result: ELG1 repair inh, SW480 rerep, MCF10A rereplic)
CCS(=O)(=O)N1CCN(c2ccc(C(=O)NC34CC5CC(CC(C5)C3)C4)cc2[N+](=O)[O-])CC1	ELG1 repair inh 23.1µM
O=CN/N=C/c1c(O)ccc2ccccc12	ELG1 repair inh 21µM, KB-3-1 cytotox 7.3µM, KB-V1 cytotox inconclusive
C=CCNc1nc(NCc2ccccc2)c(C#N)c2c1CN(C)CC2	MCF10A rereplic inconclusive, KB-3-1 cytotox inconclusive, KB-V1 cytotox inconclusive
COc1cc(-c2nc(-c3cccc(Cl)c3)c(-c3ccccc3)[nH]2)cc(OC)c1OC	KB-3-1 cytotox inconclusive (no result: ELG1 repair inh, SW480 rerep, MCF10A rereplic)
COc1cccc(N(CC(=O)NCCSc2ccccn2)S(=O)(=O)c2ccccc2)c1	ELG1 repair inh inconclusive, SW480 rerep inconclusive, KB-V1 cytotox inconclusive
O=C(CCN1CCOCC1)c1ccc(Cl)cc1	MCF10A rereplic 7.31µM
COc1cccc(C(=O)NCC(=O)NCc2cc(=O)n(C)c(=O)n2C)c1	none
CCOC(=O)C1CCN(C(=O)COC(=O)/C=C/c2ccccc2)CC1	ELG1 repair inh inconclusive, SW480 rerep 7.31µM, KB-3-1 cytotox inconclusive
O=C(CCS(=O)(=O)c1ccc(Cl)cc1)Nc1nnc(-c2cccs2)o1	SW480 rerep 1.6µM, MCF10A rereplic inconclusive
O=C(CNC(=O)c1ccc(Cl)cc1)OCc1cc(=O)n2nc(C3CCCCC3)sc2n1	none (no result: ELG1 repair inh, SW480 rerep, MCF10A rereplic)
CCn1c(CNC(=O)COc2ccc(C(C)C)cc2)nnc1SCC(=O)NC1CCCCC1C (stereo not drawn)	ELG1 repair inh 16.4µM, KB-V1 cytotox inconclusive
